# A selection: hits, their analogues and other compounds. The true share with any hit is near 22%.
# E-sel TNF inh – TNF alpha driven E-selectin expression inhibition; hit rate 0.71% among 120,000; AID 1246; inhibition, % at 2 µM; HUVEC TNFa-induced E-selectin immunofluorescence, high content;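 active = inhibition above the batch mean plus 3 SD, and confirmed as a hit on visual image review, cut at about 43% in these data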;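 note: 0% = TNF-stimulated DMSO wells and 100% = unstimulated control wells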
# CYP2C19 act – activators of human cytochrome P450 2C19. 96,000 tested, under 10 active. recombinant CYP2C19, luciferin-H EGE luminescence; stronger effect = higher value; 0 = fully inhibited enzyme, 1 = untreated enzyme. P33261. activation factor at 5 µM;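 active = activation factor of at least 2 at 5 µM in the primary screen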;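 note: 0 = wells with 2.5 mM tranylcypromine and 1 = vehicle-only wells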
# cytoskel mod – cytoskeleton assembly modification. HUVEC TNFa F-actin phalloidin imaging, high content. inhibition, % at 2 µM. hit rate 0.18% among 91,000. AID 836;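 active = inhibition above the batch mean plus 3 SD and confirmed as a hit by visual image inspection, cut at about 30% in these data, passing the limit was not always enough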
# CYP2C19 inh – blocks human cytochrome P450 2C19. P33261. CYP2C19 Supersomes, luciferin-H EGE luminescence, 30 min. inhibition, % at 5 µM. hit rate 21% among 96,000;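 active = CYP2C19 inhibition above a set limit at 5 µM in the primary screen, cut at about 50% in these data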;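 note: plate controls were negative control wells for no effect and 2.5 mM tranylcypromine positive control for full effect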
# CYP2C9 activ – CYP2C9 (human) activation; hit rate 1.4% among 96,000; activation factor at 5 µM; recombinant CYP2C9, luciferin-H conversion, luminescence; stronger effect = higher value; factor 1 = untreated enzyme, 0 = blocked;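 active = activation factor of 2 or more for CYP2C9 at a 5 µM dose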;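 note: 0 = sulfaphenazole-blocked wells and 1 = vehicle-only wells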
# Target sequence (P11712 whole entry, looked up): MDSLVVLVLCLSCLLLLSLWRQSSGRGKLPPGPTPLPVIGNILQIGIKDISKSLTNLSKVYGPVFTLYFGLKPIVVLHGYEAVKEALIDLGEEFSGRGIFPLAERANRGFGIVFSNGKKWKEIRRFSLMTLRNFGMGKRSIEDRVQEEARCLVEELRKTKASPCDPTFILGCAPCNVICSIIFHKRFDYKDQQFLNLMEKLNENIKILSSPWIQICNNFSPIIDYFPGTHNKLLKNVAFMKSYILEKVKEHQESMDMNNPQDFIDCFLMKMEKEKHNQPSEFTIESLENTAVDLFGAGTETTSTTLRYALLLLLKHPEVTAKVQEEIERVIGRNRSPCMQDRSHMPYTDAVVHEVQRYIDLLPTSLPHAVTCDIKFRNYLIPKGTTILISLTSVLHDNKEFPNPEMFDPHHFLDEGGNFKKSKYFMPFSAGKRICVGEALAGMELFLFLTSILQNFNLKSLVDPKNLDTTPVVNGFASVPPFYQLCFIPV
# CYP2C9 inhib – human CYP2C9 inhibition | P11712 | CYP2C9 Supersomes, luciferin-H conversion, luminescence | inhibition, % at 5 µM | hit rate 20% among 96,000;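 active = blocking of liver enzyme CYP2C9 beyond about 50% at 5 µM, limit read from the data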
# Starred values were filed as active, the others as inactive; / = no result given.
SMILES,E-sel TNF inh,CYP2C19 act,cytoskel mod,CYP2C19 inh,CYP2C9 activ,CYP2C9 inhib
N#CC1=C(N)S[C@H](C(=O)C23CC4CC(CC(C4)C2)C3)[C@H]1c1ccncc1,12.0,0.3,3.5,66.5*,0.6,41.2
O=C(NCCN=C1NS(=O)(=O)c2ccccc21)c1ccncc1,/,1,-25.8,-0.1,0.5,51.3*
O=C(CNC(=O)c1ccccc1F)N/N=C/c1cn[nH]c1-c1ccccc1,4.8,/,/,/,/,/
Cc1cc([N+](=O)[O-])nn1CC(=O)NCc1ccco1,32.3,/,/,/,/,/
Cc1c(Cl)cccc1NC(=O)CN1CCN(CCO)CC1,-6.1,/,-13.2,/,/,/
Cc1nnc(SCC2=C(C(=O)O)N3C(=O)C(NC(=O)Cn4nc(C(F)F)cc4C)C3SC2)s1 (stereo not given),-18.6,/,/,/,/,/
COC(=O)C1=CNC=C(C(=O)OC)C1c1cccc(OC)c1,12.5,0.1,/,85.9*,0.2,79.3*
O=C(NNC1=C(C(=O)C(F)(F)F)CCC1)c1ccccc1O,10.0,0.7,5.6,25.6,0.2,84.6*
CCN(CCNS(=O)(=O)c1ccc2[nH]c(=O)sc2c1)c1ccccc1,/,0,4.8,99.6*,0.8,24.1
CCNc1nc(SCc2ccccc2)nc(N2CCOCC2)n1,-29.1,0.2,10.5,82.1*,0.3,67.8*
COC(=O)c1cc(OC)c(OC)cc1NC(=O)c1cc(C)on1,-1.6,/,10.6,/,/,/
Cc1cc(OCC(=O)Nc2ccncc2)ccc1Br,-28.2,0,8.3,100.4*,0,99.2*
CC(C)NC(=O)NC(=O)CSc1nncs1,-63.3,/,/,/,/,/
CC(NS(=O)(=O)c1ccccc1)C(=O)NCCc1ccccn1 (stereo not given),-49.2,/,/,/,/,/
Cn1c(=O)[nH]c(=O)c2c1nc(CN1CCN(Cc3ccccc3)CC1)n2CC(N)=O,49.9*,1.1,/,-7.1,1.1,-11.1
CCOC(=O)C1=C(C)Nc2nc3ccccc3n2C1c1ccncc1 (stereo not given),/,0.5,23.5,54.3*,0.5,54.1*
Cc1[nH]c2ccccc2c1/C=C(\C#N)S(=O)(=O)c1ccccc1,-5.3,0.8,0.2,19.9,0.3,67.4*
COc1ccc(C2=NN(c3nc(C)cc(C)n3)C(=O)C2)cc1,-15.8,/,/,/,/,/
N#CCCC12CCCCC1=Nc1ccccc12 (stereo not given),19.7,0.9,/,5.3,0.9,7.8
COc1cc(C(Nc2ccc3c(c2)OCO3)C(=O)NC2CCCCC2)cc(OC)c1OC (stereo not given),-12.8,0.3,25.4,74.0*,0.7,27.5
CN(C(=O)CSc1nnc(Nc2ccccc2)s1)c1c(N)n(Cc2ccccc2)c(=O)[nH]c1=O,6.7,0.7,11.3,25.9,0.4,64.1*
COCCN1CN(S(=O)(=O)c2ccccc2)c2nc3ccccc3nc21,63.2*,0.2,/,83.3*,0.4,63.3*
C#CCOCCOCCOCCNc1nc(N2CCN(C(=O)Cn3cc(CC(C)O)nn3)CC2)nc(N2CCN(C(=O)[C@H]([C@@H](C)CC)n3cc(CCCN=C(N)N)nn3)CC2)n1 (stereo not given in full),-16.7,/,/,/,/,/
COc1ccc(OC)c(NC(=O)C2CCC(CNc3c(N4CCC(C)CC4)c(=O)c3=O)CC2)c1 (stereo not given),-6.8,0.8,4.8,24.7,1.3,-26.8
COc1ccc(-c2c3c(=O)n(C)c(=O)n(C)c3cn2-c2cc(OC)ccc2OC)cc1,/,0.8,16.2,25.0,0.4,63.2*
SMILES,E-sel TNF inh,CYP2C19 act,cytoskel mod,CYP2C19 inh,CYP2C9 activ,CYP2C9 inhib
O=C(OCCCN=C1NS(=O)(=O)c2ccccc21)c1ccc(F)cc1,-7.8,0.9,4.7,7.0,0.6,36.9
Cc1ccc(CSC2=Nc3ccccc3C3=NC(CC(=O)NCc4ccco4)C(=O)N23)cc1 (stereo not given),1.9,0.9,7.9,10.9,0.2,78.9*
CCOC(=O)CSc1nc(NCc2ccco2)c2ccccc2n1,/,0.6,18.1,36.0,0.6,38.5
COc1ccccc1Nc1nc(-c2sc(NC(=O)c3ccc([N+](=O)[O-])cc3)nc2C)cs1,-5.8,0.6,-25.4,43.7,0.2,78.3*
O=C(Nc1cccnc1)c1cccc(NC(=O)c2ccco2)c1,-6.9,1,11.5,2.9,1.4,-42.0
CCn1c(COc2ccc(C)cc2)nnc1SCC(=O)NCc1ccco1,-8.5,/,/,/,/,/
Cc1sc(NC(=O)Cc2ccc3c(c2)OCO3)nc1-c1ccc2c(c1)CCN2C(=O)c1ccc(F)cc1,-13.9,/,/,/,/,/
O=C(OC(C(=O)NCc1cccs1)c1ccc(F)cc1)c1ccco1 (stereo not given),-0.5,0.7,4.0,29.6,0.6,40.8
CCCC(c1nnnn1Cc1ccc(F)cc1)N1CCN(C2CCCCC2)CC1 (stereo not given),13.3,1.1,-24.8,-9.1,1.1,-6.9
O=C(NC1CCCC1)C(Cc1ccccc1)n1cccc1 (stereo not given),/,0.8,-6.2,23.9,0.6,35.4
O=C(Nc1nc(-c2ccc3c(c2)Cc2ccccc2-3)cs1)c1ccccc1,2.0,/,/,/,/,/
COC(=O)C1=C(C(C)=O)C(c2ccc(C)cc2)n2nnnc2N1 (stereo not given),-7.9,0.9,2.5,11.6,0.9,14.9
O=C(COc1ccccc1Cl)c1ccc[nH]1,-6.4,/,/,/,/,/
Cc1ccc(-c2noc(CSc3nnc(Cc4ccccc4)n3-c3cccc(C)c3)n2)cc1,-15.9,0.2,5.9,82.4*,0.5,45.3
N#Cc1cccc(-n2nnnc2-c2ccc3c(c2)OCO3)c1,-1.7,0,-10.5,96.7*,0.8,22.3
Cc1nnc(SCCn2c(N3CCCCCC3)nc3c2c(=O)[nH]c(=O)n3C)s1,/,1,-7.0,2.6,0.6,44.7
CC(=O)NN1C(=O)/C(=C\c2ccc(C)cc2)SC1=S,-23.4,0.5,-7.7,52.3*,1,-2.6
COc1ccc(C2Nc3ccccc3C(=O)N2c2ccc(C)cc2)cc1Cn1nc(C)c([N+](=O)[O-])c1C (stereo not given),50.6,0.5,-5.8,53.3*,0.1,91.7*
O=C(CCn1c(=O)oc2ccccc21)n1c(=O)oc2ccccc21,8.8,0.9,-10.8,7.5,0.9,6.1
CCOc1ccc(C(C)=O)cc1CSc1nnc(-c2cccs2)n1CC1CCCO1 (stereo not given),/,0.1,14.8,89.7*,0.2,81.5*
COc1cc2c(C(=O)NCc3ccc4c(c3)OCO4)cn(CC(C)C)c(=O)c2cc1OC,/,1,-19.3,-0.4,0.7,30.9
Cc1ccc(CNC(=O)C23CN(Cc4ccccc4)CC2C(c2cccc([N+](=O)[O-])c2)=NO3)cc1 (stereo not given),/,0.1,-8.0,88.2*,0.4,60.7*
COc1cc2c3c(c1)C1(C(=O)N3C(C)(C)C=C2C)C(C#N)=C(N)Oc2cc(C)oc(=O)c21 (stereo not given),-11.2,0.4,-19.0,55.2*,0.7,26.7
CCOC(=O)c1[nH]c(CSc2nnc(-c3ccc(OC)cc3)o2)c(C(=O)OCC)c1C,-25.6,0.3,-5.2,73.4*,0.2,84.9*
COC(=O)[C@H](C)NC(=O)Nc1cc(OC)ccc1OC,5.6,0.9,5.2,5.8,1.1,-14.6
C1=CC2CC1CC2CN1CCN(Cc2ccccc2)CC1 (stereo not given),/,0.5,0.7,52.6*,1.1,-7.9
CC(NC(=O)CCN1C(=O)c2ccccc2C1=O)c1ccc2c(c1)CCCC2 (stereo not given),4.7,/,/,/,/,/
Cc1ccc(NC(=O)CN2C(=O)NC3(CCc4ccccc43)C2=O)cc1Cl (stereo not given),10.4,0.8,-0.1,19.9,0.6,38.1

# Source: PubChem (several laboratories)
